First the molecules themselves.
T1: RBFOX1 RRM RbFoxmut (Fox-RRM*) (Homo sapiens, UniProt Q9NWB1 109-208, R118D;E147R;N151S;E152T)
T1 sequence: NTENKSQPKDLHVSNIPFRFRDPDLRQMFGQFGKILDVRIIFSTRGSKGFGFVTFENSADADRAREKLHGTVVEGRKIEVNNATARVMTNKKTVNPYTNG

B1: AGAGAUA (DNA:RNA)
RNA: GGGAGACCGGAAUUCAGAUUGUCCAGAGAUAUUAAAUCCCGUCGUAGCCACCA
DNA 1: CAATCTGAATTCCGGTCTCCC
DNA 2: TGGTGGCTACGACGGGATT
B2: AAUCCAU (DNA:RNA)
RNA: B1 RNA with G26A, A27U, G28C, A29C, U30A, A31U
DNA 1: CAATCTGAATTCCGGTCTCCC
DNA 2: TGGTGGCTACGACGGGATT
B3: GGAAACG (DNA:RNA)
RNA: B1 RNA with A25G, G28A, U30C, A31G
DNA 1: CAATCTGAATTCCGGTCTCCC
DNA 2: TGGTGGCTACGACGGGATT
B4: ACGCCAA (DNA:RNA)
RNA: B1 RNA with G26C, A27G, G28C, A29C, U30A
DNA 1: CAATCTGAATTCCGGTCTCCC
DNA 2: TGGTGGCTACGACGGGATT
B5: GAAUCGA (DNA:RNA)
RNA: B1 RNA with A25G, G26A, G28U, A29C, U30G
DNA 1: CAATCTGAATTCCGGTCTCCC
DNA 2: TGGTGGCTACGACGGGATT
B6: GGAAUCA (DNA:RNA)
RNA: B1 RNA with A25G, G28A, A29U, U30C
DNA 1: CAATCTGAATTCCGGTCTCCC
DNA 2: TGGTGGCTACGACGGGATT
B7: CCCGGCG (DNA:RNA)
RNA: B1 RNA with A25C, G26C, A27C, A29G, U30C, A31G
DNA 1: CAATCTGAATTCCGGTCTCCC
DNA 2: TGGTGGCTACGACGGGATT
B8: GUUAUCA (DNA:RNA)
RNA: B1 RNA with A25G, G26U, A27U, G28A, A29U, U30C
DNA 1: CAATCTGAATTCCGGTCTCCC
DNA 2: TGGTGGCTACGACGGGATT
B9: GAUUCAG (DNA:RNA)
RNA: GGGAGACCGGAAUUCAGAUUGUCCGAUUCAGUUAAAUCCCGUCGUAGCCACCA
DNA 1: CAATCTGAATTCCGGTCTCCC
DNA 2: TGGTGGCTACGACGGGATT
B10: GAUCGAA (DNA:RNA)
RNA: B9 RNA with U28C, C29G, G31A
DNA 1: CAATCTGAATTCCGGTCTCCC
DNA 2: TGGTGGCTACGACGGGATT
B11: GAACCAG (DNA:RNA)
RNA: B9 RNA with U27A, U28C
DNA 1: CAATCTGAATTCCGGTCTCCC
DNA 2: TGGTGGCTACGACGGGATT
B12: GUCAUCA (DNA:RNA)
RNA: B1 RNA with A25G, G26U, A27C, G28A, A29U, U30C
DNA 1: CAATCTGAATTCCGGTCTCCC
DNA 2: TGGTGGCTACGACGGGATT
B13: GGCGUUG (DNA:RNA)
RNA: B1 RNA with A25G, A27C, A29U, A31G
DNA 1: CAATCTGAATTCCGGTCTCCC
DNA 2: TGGTGGCTACGACGGGATT
B14: GGCGUCG (DNA:RNA)
RNA: B1 RNA with A25G, A27C, A29U, U30C, A31G
DNA 1: CAATCTGAATTCCGGTCTCCC
DNA 2: TGGTGGCTACGACGGGATT
B15: CGAUCGA (DNA:RNA)
RNA: B1 RNA with A25C, G28U, A29C, U30G
DNA 1: CAATCTGAATTCCGGTCTCCC
DNA 2: TGGTGGCTACGACGGGATT
B16: GAAUCAG (DNA:RNA)
RNA: B9 RNA with U27A
DNA 1: CAATCTGAATTCCGGTCTCCC
DNA 2: TGGTGGCTACGACGGGATT
B17: AGGUGCA (DNA:RNA)
RNA: B1 RNA with A27G, G28U, A29G, U30C
DNA 1: CAATCTGAATTCCGGTCTCCC
DNA 2: TGGTGGCTACGACGGGATT
B18: GUAUUCU (DNA:RNA)
RNA: B9 RNA with A26U, U27A, C29U, A30C, G31U
DNA 1: CAATCTGAATTCCGGTCTCCC
DNA 2: TGGTGGCTACGACGGGATT
B19: UCCUAGU (DNA:RNA)
RNA: B1 RNA with A25U, G26C, A27C, G28U, U30G, A31U
DNA 1: CAATCTGAATTCCGGTCTCCC
DNA 2: TGGTGGCTACGACGGGATT
B20: UUCUCAG (DNA:RNA)
RNA: B9 RNA with G25U, A26U, U27C
DNA 1: CAATCTGAATTCCGGTCTCCC
DNA 2: TGGTGGCTACGACGGGATT
B21: CGGCGAA (DNA:RNA)
RNA: B1 RNA with A25C, A27G, G28C, A29G, U30A
DNA 1: CAATCTGAATTCCGGTCTCCC
DNA 2: TGGTGGCTACGACGGGATT
B22: GUUUAAG (DNA:RNA)
RNA: B9 RNA with A26U, C29A
DNA 1: CAATCTGAATTCCGGTCTCCC
DNA 2: TGGTGGCTACGACGGGATT
B23: UCCCAUG (DNA:RNA)
RNA: B1 RNA with A25U, G26C, A27C, G28C, A31G
DNA 1: CAATCTGAATTCCGGTCTCCC
DNA 2: TGGTGGCTACGACGGGATT
B24: GUCGUCG (DNA:RNA)
RNA: B9 RNA with A26U, U27C, U28G, C29U, A30C
DNA 1: CAATCTGAATTCCGGTCTCCC
DNA 2: TGGTGGCTACGACGGGATT
B25: CGUCCCG (DNA:RNA)
RNA: B9 RNA with G25C, A26G, U28C, A30C
DNA 1: CAATCTGAATTCCGGTCTCCC
DNA 2: TGGTGGCTACGACGGGATT
B26: GGAAUCG (DNA:RNA)
RNA: B1 RNA with A25G, G28A, A29U, U30C, A31G
DNA 1: CAATCTGAATTCCGGTCTCCC
DNA 2: TGGTGGCTACGACGGGATT
B27: GAUGUCG (DNA:RNA)
RNA: B9 RNA with U28G, C29U, A30C
DNA 1: CAATCTGAATTCCGGTCTCCC
DNA 2: TGGTGGCTACGACGGGATT
B28: GGCGAUG (DNA:RNA)
RNA: B1 RNA with A25G, A27C, A31G
DNA 1: CAATCTGAATTCCGGTCTCCC
DNA 2: TGGTGGCTACGACGGGATT
B29: GUCGAUG (DNA:RNA)
RNA: B1 RNA with A25G, G26U, A27C, A31G
DNA 1: CAATCTGAATTCCGGTCTCCC
DNA 2: TGGTGGCTACGACGGGATT
B30: CGCGUAA (DNA:RNA)
RNA: B1 RNA with A25C, A27C, A29U, U30A
DNA 1: CAATCTGAATTCCGGTCTCCC
DNA 2: TGGTGGCTACGACGGGATT
B31: AACGAAC (DNA:RNA)
RNA: B1 RNA with G26A, A27C, U30A, A31C
DNA 1: CAATCTGAATTCCGGTCTCCC
DNA 2: TGGTGGCTACGACGGGATT

Numbering of substitutions follows the chain as printed; changes in the protein carry UniProt numbers. The full ranking holds about 16,000 sequences; the median of “ka relative to ugcaugu” is about 0.096, and the highest 2% start at about 0.35. Many of the other results were omitted from the sample, so the highest values are more common in it than they were.

For this assay, the target named is T1, RBFOX1 RRM RbFoxmut (Fox-RRM*). Briefly: EMSA; HiTS-Eq, 1 nM pool, 10 min; buffer printed only for the single-RNA assays: 10 mM Tris pH 7.5, 150 mM NaCl, 3.4 mM EDTA, 0.001% NP-40, 30 C. The following applies: tags: His6 N-terminal (pET28a); label: 5' 32P. Summed up:
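A pool of RNA with 7 randomized nucleotides, 5′-radiolabelled and with DNA-annealed flanks, was equilibrated at 1 nM for 10 min in 50 µL with purified RbFox RRM, wild type or mutant, across increasing protein concentrations. Free RNA was separated by 8% native PAGE, excised, reverse-transcribed, barcoded by PCR and sequenced. Relative association constants were obtained from read-count changes of each RNA species versus the control reaction and normalised to the cognate motif.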
For orientation: A gel shift assay detects complexes by their altered migration in electrophoresis.
As to B1, the binding signal is 0.15 KA relative to UGCAUGU.
Regarding B2, the binding signal was 0.074 KA relative to UGCAUGU.
For B3 the value was 0.0703 KA relative to UGCAUGU; for B4, 0.0795 KA relative to UGCAUGU.
Take B5: the binding signal was 0.561 KA relative to UGCAUGU.
As to B6, the binding signal is 0.426 KA relative to UGCAUGU.
As for B7, the binding signal was 0.098 KA relative to UGCAUGU.
For B8, the binding signal was 0.18 KA relative to UGCAUGU.
For B9 the value was 0.155 KA relative to UGCAUGU; for B10, 0.113 KA relative to UGCAUGU.
On to B11, for which the binding signal is 0.105 KA relative to UGCAUGU.
For the molecule B12, the binding signal was 0.129 KA relative to UGCAUGU.
For B13 the value was 0.367 KA relative to UGCAUGU; for B14, 0.203 KA relative to UGCAUGU; for B15, 0.0748 KA relative to UGCAUGU.
For the molecule B16, the binding signal is 0.389 KA relative to UGCAUGU.
Regarding B17, the binding signal is 0.21 KA relative to UGCAUGU.
For the molecule B18, the binding signal was 0.0952 KA relative to UGCAUGU.
B19: the binding signal is 0.117 KA relative to UGCAUGU.
For B20 the value was 0.0887 KA relative to UGCAUGU; for B21, 0.0938 KA relative to UGCAUGU; for B22, 0.131 KA relative to UGCAUGU.
Take B23: the binding signal is 0.0994 KA relative to UGCAUGU.
For the molecule B24, the binding signal is 0.15 KA relative to UGCAUGU.
Turning to B25, the binding signal was 0.0717 KA relative to UGCAUGU.
As for B26, the binding signal was 0.387 KA relative to UGCAUGU.
Regarding B27, the binding signal was 0.145 KA relative to UGCAUGU.
As to B28, the binding signal was 0.404 KA relative to UGCAUGU.
For B29 the value was 0.141 KA relative to UGCAUGU.
For B30 the value was 0.114 KA relative to UGCAUGU; for B31, 0.0568 KA relative to UGCAUGU.

The values above are taken from publication PMC9911399, “Two distinct binding modes provide the RNA-binding protein RbFox with extraordinary sequence specificity”.
